Screening results as filed in PubChem.
S2 tox = Viability Counterscreen for Primary qHTS for Inhibitors of ATXN expression | S2 cells (HEK-293 line with an ATXN2-luciferase reporter) viability, CellTiter-Fluor protease fluorescence, 24 h | Potency, µM (series often up to 56.7 µM), most hits filed as cytotoxic | 400,000 compounds, 0.49% hits; further: potency means the concentration at half of the fitted maximal effect; nearly all actives have a fitted effect of over 40% in size
IL-1B inflam inh = qHTS for Inhibitors of Inflammasome Signaling: IL-1-beta AlphaLISA Primary Screen. THP-1 LPS/ATP IL-1B secretion, AlphaLISA, 16 h; hits give low values. 360,000 compounds, 4.7% hits. activity change, % at 57.5 µM; in the data active means activity change below about -50%; inconclusive means mostly about -30% to -49%; further: on the % scale 0 is the no-effect control and ±100 the full control effect
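THP-1 cells pretreated 1 hr with compounds (up to 57.5 uM final), then stimulated with LPS (250 ng/mL final) plus ATP (1.25 mM final); secreted IL-1B measured by AlphaLISA after 16 hr, decreased signal indicating inhibition.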
MCF10A rereplic = A quantitative high throughput screen for small molecules that induce DNA re-replication in MCF 10a normal breast cells; 350,000 compounds, 2.9% hits; AID 624296, 2012; MCF 10A DNA re-replication, Hoechst nuclear intensity, 48 h; Potency, µM (top dose mostly 46.1 µM), for the others: at the highest dose activity, positive = re-replication, hits mostly activators; further: potency means the concentration at half of the fitted maximal effect; % of control where 0% means no effect; nearly all actives have a fitted effect of over 50% in size
ATXN2 expr inh = Primary qHTS for Inhibitors of ATXN expression. Potency, µM (series often up to 57 µM), for the others: at the highest dose activity change, negative = inhibition, most hits filed as inhibitors. AID 1745845, 2022. HEK-293 ATXN2-luciferase reporter, luminescence, 24 h. 360,000 compounds, 0.72% hits; further: potency means the concentration at half of the fitted maximal effect; on the % scale 0 is the no-effect control and ±100 the full control effect; nearly all actives have a fitted effect of over 55% in size
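ATXN2-luciferase reporter cells (luciferase flanked by upstream and downstream ATXN2 gene portions) were treated 24 h at 37 °C with compounds at up to 57 uM. SteadyGlo luminescence gave expression; GF-AFC fluorescence gave viability.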
SW480 rereplic = A quantitative high throughput screen for small molecules that induce DNA re-replication in SW480 colon adenocarcinoma cells; AID 624297, 2012; Potency, µM (titrated, usually from 46.1 µM), for inactives: at the top dose re-replication activation, actives largely listed as activators; SW480 DNA re-replication, Hoechst DNA content imaging, 48 h; 340,000 compounds, 1.8% hits; further: potency means the concentration at half of the fitted maximal effect; % of control where 0% means no effect; nearly all actives have a fitted effect of over 55% in size
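Hoechst fluorescence of nuclei (405 nm excitation, 500-530 nm emission) measured by plate-scanning imager after 48 hr compound exposure at 37 C; re-replication scored as increased number of nuclei with elevated intensity.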
PINK1 modulator = A Quantitative High throughput Screen to Identify Chemical Modulators of PINK1 Expression; 410,000 compounds, 0.2% hits; PINK1 immunofluorescence, high-content cytometry, 24 h; Potency, µM (top dose mostly 76.6 µM), without a hit: at the top dose activation (PINK1 increase), usual class: activators; active means well fitted activation curve with a large enough effect; inconclusive means small, poorly fitted or top-dose-only effect; cell line not stated here; further: potency means the concentration at half of the fitted maximal effect; % of control where 0% means no effect; nearly all actives have a fitted effect of over 65% in size
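Stable cell line treated 24 h with compounds at 5 concentrations (CCCP controls), then fixed and immunostained for PINK1 plus nuclear and cell stains; PINK1 immunofluorescence quantified by laser-scanning microplate cytometry.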
* hit, by the source's call; i = inactive; ? = inconclusive; nt = no result given; [ ] = remark or other dose. Rows were chosen to be rich in hits. Some 7.1% of all compounds tested hit in one or more screens of this group. Unless noted, the call rests on the fitted dose curve; in most records, active means well fitted curve in the direction sought with a large enough effect; inconclusive means small, poorly fitted or top-dose-only effect, or another doubt; inactive means no such curve, though single readings can be large; an effect the other way counts as inactive or inconclusive.

SMILES	S2 tox	IL-1B inflam inh	MCF10A rereplic	ATXN2 expr inh	SW480 rereplic	PINK1 modulator
O=C(CCN1CCOCC1)c1ccc(N2CCCCC2)cc1	?	-72.5*	?	?	17.6%	9.8%
COc1ccc(S(=O)(=O)N(CC(=O)Nc2ccc(F)c(Cl)c2)c2ccc(C)cc2)cc1OC	?	nt	nt	-18.6%	nt	5.3%
COc1ccc2[nH]c3c(c2c1)CCN1C(=O)C(CC(=O)NCc2ccco2)C[C@H](C(=O)N2CCCCC2)[C@@]31C (some centres undefined)	i	-5.0	4.1%	-3.7%	18.4µM*	0.1%
Cc1ccc(S(=O)(=O)N(CCCO)CC(O)CON=C2c3ccccc3-c3ccccc32)cc1 (centres undefined)	nt	?	18.4µM*	?	?	-1.8%
CCCN(C(=O)CCl)C1=CCCCC1	nt	-87.4*	16.1%	8.44µM*	21.0%	-3.4%
CC(=O)Nc1cc(=O)c2cccnc2[nH]1	i	22.2	-41.7%	10.9%	-24.0%	1.6%
CCN(CC)S(=O)(=O)c1ccc2c(c1)N(CC(=O)NCCCN1CCN(c3cc(C)ccc3C)CC1)C(=O)CO2	15.8µM*	nt	nt	31.6µM*	nt	0.8%
Cc1ccc(C)c(Nc2nc3c(S(=O)(=O)c4ccc(Br)cc4)nnn3c3ccsc23)c1	nt	nt	nt	nt	nt	1.6%
COc1cc(CC(=O)N2CCN(C(=O)C3CCCO3)CC2)cc(OC)c1OC (centres undefined)	?	4.0	18.1%	-17.4%	1.8%	-1.2%
Cc1cc(-c2ccccc2)nc(N/N=C/c2ccc([N+](=O)[O-])cc2)n1	i	-86.8*	8.5%	-29.1%	-84.1%	9.6%
N#CC(C#N)=C(Nc1ccc(F)cc1)SCc1cccc(Br)c1	?	-95.8*	3.26µM*	?	?	?
O=C(Nc1cccc(Br)c1)c1cc2ccccc2o1	i	-57.2*	1.5%	58.3%	1.1%	nt
CCC1(C2CCN(C(=O)c3ccccc3Cl)CC2)NC(=O)N(CCc2scnc2C)C1=O (centres undefined)	i	nt	nt	nt	nt	0.3%
O=C(N/N=C/c1ccc([N+](=O)[O-])o1)c1ccc(NS(=O)(=O)c2cccs2)cc1	?	-54.3*	18.4µM*	?	?	?
Cc1ccc(Nc2nc(=O)c3cccnc3s2)cc1	i	30.0	16.4µM*	63.7%	9.2µM*	1.0%[38.3 µM]
O=C(C[n+]1cccc(CNC(=O)c2ccc(OC(F)F)cc2)c1)Nc1cccc(C(F)(F)F)c1	i	-70.9*	-8.7%	3.0%	1.3%	2.6%
CCOc1ccc(NC(=O)CN2CCSc3ccc(S(=O)(=O)N4CCCC4)cc32)cc1	?	nt	nt	-12.8%	nt	5.3%
Cc1ccc(NC(=O)C(=O)NCCOc2ccc(Cl)cc2)c(C)c1	i	-8.9	3.2%	-13.0%	2.1%	11.7%
CCN(CC)C(=O)Cn1cc(SCC(=O)NC2CCCCC2)c2ccccc21	i	-22.9	nt	nt	nt	0.9%
c1ccc(C2Oc3ccccc3C3CC(c4cccs4)=NN32)cc1 (centres undefined)	?	-3.9	?	11.0%	?	3.5%
CCOc1cc2[nH]c(=O)n(CCCCC(=O)N3CCN(c4ccccc4OC)CC3)c(=O)c2cc1OCC	i	nt	nt	-1.8%	nt	0.9%
CCN(CC)Cc1cc(Nc2c3ccccc3nc3c4ccccc4n(C)c23)cc(CN(CC)CC)c1O	31.6µM*	-112.5*	?	20µM*	?	-2.0%
Cc1ncc(CN2CCCC(C(=O)Nc3ccc(-c4ccco4)cc3)C2)cn1 (centres undefined)	i	-18.1	1.6%	nt	?	2.0%
CC1(C(=O)Nc2ccc3c(c2)OCO3)CCN1Cc1ccccc1OC(F)F (centres undefined)	?	-66.5*	nt	-26.9%	nt	0.0%
O=C(Nc1ccc2nc(SCC(=O)N3CCCc4ccccc43)sc2c1)c1ccccc1	nt	nt	nt	nt	nt	-0.1%
CC(C)(C)C(=O)N1CCN(c2ccc(NC(=O)c3ccc([N+](=O)[O-])o3)cc2)CC1	?	-96.1*	1.84µM*	2.5%	1.84µM*	-0.6%
